Experimental data from PubChem BioAssay AID1159580 (chemical genetic matrix, 2015).
Several values for one entry are separate records, joined by “and”; a condition that tells them apart may be missing. Equal values may be shown once. Among all 5,500 compounds or so, about 2,000 (36%) were called active. Another 18% or so got no clear call; they are omitted. Cut-off read from the data, not from the text of the source: active = normalized growth mostly below about 0.91 (no sharp cut-off); inconclusive = no clear call, values can overlap the other calls; inactive = mostly above about 0.92. The list shows a part of the results.

Experiment: chemical genetic growth profiling, strain panel (AID 1159580);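 note: tested at 20 µM; growth read once vehicle control cultures reached saturation at 30 °C; 1 = growth at the plate median or of vehicle wells; lower values mean less growth of the strain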
Conditions: S. cerevisiae deletion strains, growth OD

Measured: normalized growth

NC[C@H]1O[C@H](OC2[C@@H](N)C[C@@H](N)[C@H](O[C@H]3O[C@H](CO)[C@@H](O)[C@H](N)[C@H]3O)[C@H]2O)[C@H](O)[C@@H](O)[C@@H]1O (some centres undefined)
inactive: locus YAL013W, strain DEP1, hits give low values 0.997 | locus YAL021C, strain ccr4, hits give low values 0.993 | locus YAL026C, strain drs2, hits give low values 0.998 | locus YAL030W, strain snc1, hits give low values 1 | locus YBL061C, strain skt5, hits give low values 1.01 | locus YBR009C, strain hhf1, hits give low values 1.01 | locus YBR021W, strain FUR4, hits give low values 0.97 | locus YBR023C, strain chs3, hits give low values 0.983 | locus YBR171W, strain sec66, hits give low values 0.989 | locus YBR229C, strain ROT2, hits give low values 0.988 | locus YBR231C, strain swc5, hits give low values 0.998 | locus YBR279W, strain paf1, hits give low values 1.01 | locus YCL011C, strain gbp2, hits give low values 0.999 | locus YCL016C, strain dcc1, hits give low values 0.985 | locus YCL029C, strain bik1, hits give low values 0.985 | locus YCL061C, strain MRC1, hits give low values 0.99 | locus YCL069W, strain vba3, hits give low values 0.998 | locus YCR088W, strain abp1, hits give low values 0.994 | locus YDL005C, strain med2, hits give low values 0.994 | locus YDL035C, strain GPR1, hits give low values 1.02 | locus YDL040C, strain nat1, hits give low values 1 | locus YDL074C, strain BRE1, hits give low values 0.991 | locus YDL101C, strain DUN1, hits give low values 0.986 | locus YDL134C, strain PPH21, hits give low values 1.01 | locus YDL185W, strain tfp1, hits give low values 0.997 | locus YDL192W, strain arf1, hits give low values 0.98 | locus YDR001C, strain nth1, hits give low values 0.995 | locus YDR069C, strain doa4, hits give low values 1 | locus YDR101C, strain arx1, hits give low values 0.99 | locus YDR137W, strain rgp1, hits give low values 0.997 | locus YDR150W, strain NUM1, hits give low values 1 | locus YDR159W, strain sac3, hits give low values 1 | locus YDR162C, strain NBP2, hits give low values 1 | locus YDR195W, strain ref2 0.961 | locus YDR297W, strain sur2, hits give low values 0.998 | locus YDR318W, strain mcm21, hits give low values 0.978 | locus YDR334W, strain swr1, hits give low values 0.988 | locus YDR335W, strain msn5, hits give low values 1 | locus YDR388W, hits give low values 0.993 | locus YDR392W, strain spt3, hits give low values 0.935 | locus YDR502C, strain sam2, hits give low values 1.01 | locus YEL003W, strain gim4, hits give low values 1.01 | locus YEL037C, strain rad23, hits give low values 1.01 | locus YEL061C, strain CIN8 (second series), hits give low values 0.999 | locus YEL061C, strain CIN8, hits give low values 0.997 | locus YER015W, strain faa2, hits give low values 0.978 | locus YER016W, strain bim1, hits give low values 1.01 | locus YER110C, hits give low values 0.97 | locus YER111C, strain swi4, hits give low values 0.994 | locus YER155C, strain BEM2 (second series), hits give low values 0.993 | locus YER155C, strain BEM2, hits give low values 0.993 | locus YER167W, strain BCK2, hits give low values 0.989 | locus YFR010W, strain ubp6, hits give low values 1 | locus YGL078C, strain dbp3, hits give low values 0.973 | locus YGL086W, strain mad1, hits give low values 1 | locus YGL167C, strain pmr1, hits give low values 1.01 | locus YGL173C, strain kem1, hits give low values 0.996 | locus YGL227W, strain vid30, hits give low values 0.991 | locus YGL240W, strain doc1, hits give low values 0.99 | locus YGL248W, strain PDE1, hits give low values 0.984 | locus YGL253W, strain hxk2, hits give low values 1.01 | locus YGR135W, strain pre9, hits give low values 0.943 | locus YGR252W, strain gcn5, hits give low values 0.967 | locus YHR013C, strain ard1, hits give low values 0.982 | locus YHR027C, strain rpn1, hits give low values 1 | locus YHR030C, strain SLT2, hits give low values 0.991 | locus YHR079C, strain IRE1 (second series), hits give low values 0.982 | locus YHR079C, strain IRE1, hits give low values 0.993 | locus YHR094C, strain hxt1, hits give low values 0.975 | locus YHR129C, strain ARP1, hits give low values 0.994 | locus YHR142W, strain chs7, hits give low values 0.998 | locus YHR200W, strain rpn10, hits give low values 0.993 | locus YIL066C, strain RNR3, hits give low values 0.994 | locus YIL073C, strain SPO22, hits give low values 0.954 | locus YIL125W, strain kgd1, hits give low values 0.987 | locus YIR030C, strain dcg1, hits give low values 0.99 | locus YJL092W, strain hpr5, hits give low values 1 | locus YJL095W, strain BCK1 (second series), hits give low values 0.997 | locus YJL095W, strain BCK1, hits give low values 0.99 and 1.01 | locus YJL115W, strain asf1, hits give low values 0.997 | locus YJL129C, strain trk1, hits give low values 0.991 | locus YJL134W, strain LCB3, hits give low values 0.996 | locus YJL154C, strain vps35, hits give low values 0.992 | locus YJL164C, strain tpk1, hits give low values 0.991 | locus YJL166W, strain qcr8, hits give low values 0.99 | locus YJL168C, strain set2, hits give low values 0.978 | locus YJL187C, strain SWE1 (second series), hits give low values 0.984 | locus YJL187C, strain SWE1, hits give low values 0.997 | locus YJR043C, strain POL32, hits give low values 1.03
